# Assay results taken from PubChem BioAssay (Tox21).
# Where “and” joins values, the source holds several entries; their conditions need not be identical. Identical values can stand only once. Records with an inconclusive call do not appear. Where a call stands in place of a potency, no number is given. Where a structure was tested more than once in an assay, its records may differ in their call. Calls of active or inactive are those of the source. Unless noted, calls come from the whole dose curve; as a rule, active = well fitted curve in the direction sought with a large enough effect in the repeat runs; inconclusive = weak or mixed curves; inactive = no such curve, though single readings can be large; an effect the other way counts as inactive or inconclusive.
# Assays:
# [1] = qHTS assay to identify small molecule antagonists of the sonic hedgehog signaling (Shh) pathway (AID 1259369; calls by dose curve; note: nearly all actives have a fitted effect of over 45% in size; note: potency is the fitted concentration of half-maximal effect)
# How it was run: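 NIH/3T3-derived Gli1-Luc reporter cells plated 4 h, dosed with compound, then stimulated with conditioned medium for 24 h at 37 C. Firefly luciferase luminescence read after 30 min with detection reagent at room temperature.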
# [2] = target: Estrogen receptor beta (Homo sapiens) (UniProt Q92731); experiment: qHTS assay to identify small molecule agonists of the estrogen receptor beta (ER-beta) signaling pathway (AID 1259377; active = well fitted activation curve with a large enough effect in the signal ratio in the repeat runs, not every such curve was filed as active; the % refers to the signal ratio; note: potency is the fitted concentration of half-maximal effect)
# How it was run: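 Ratiometric beta-lactamase FRET read-out came after 2 h substrate loading at room temperature. It followed 16 h compound treatment at 37C of GripTite HEK293T cells carrying a UAS-bla reporter, plated in 2% charcoal-stripped FBS medium.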
# [3] = target: Estrogen receptor beta (Homo sapiens) (UniProt Q92731); experiment: qHTS assay to identify small molecule antagonists of the estrogen receptor beta (ER-beta) signaling pathway (AID 1259378; active = well fitted inhibition curve with a large enough effect in the signal ratio in the repeat runs, not every such curve was filed as active; the % refers to the signal ratio; note: potency is the fitted concentration of half-maximal effect)
# How it was run: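 Antagonist mode: compounds added to beta-lactamase reporter HEK293T ER-beta-UAS cells stimulated with E2 (1nM final), 16 hr at 37C. LiveBLAzer B/G FRET substrate, 2 hours room temperature, fluorescence read-out.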
# [4] = qHTS assay to identify small molecule agonists of the androgen receptor (AR) signaling pathway in the presence of an antagonist - cell viability counter screen (AID 1259379); note: nearly all actives have a fitted effect of over 25% in size; note: potency is the fitted concentration of half-maximal effect
# How it was run: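 MDA-kb2 cells (MMTV-luciferase, AR/GR), 3,000/well, 5 h attachment, then 3.0 µM nilutamide (final) and compounds at 15 concentrations. Viability by CellTiter-Fluor fluorescence after 16 h at 37 °C, 0% CO2, in the reporter wells.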
# [5] = target: Androgen receptor (Homo sapiens) (UniProt P10275); experiment: qHTS assay to identify small molecule agonists of the androgen receptor (AR) signaling pathway in the presence of an antagonist (AID 1259381; calls by dose curve; note: nearly all actives have a fitted effect of over 15% in size)
# How it was run: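 MDA-kb2 cells carrying MMTV-luciferase (AR/GR responsive), 3,000 cells/well, co-treated with 3.0 uM nilutamide final. Compounds at 15 concentrations, 16 hr at 37C without CO2. Luciferase luminescence read after 30 min with ONE-Glo.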
# [6] = target: Estrogen receptor (Homo sapiens) (UniProt P03372); experiment: qHTS assay to identify small molecule agonists of the estrogen receptor alpha (ER-alpha) signaling pathway in the presence of an antagonist (AID 1259383; calls by dose curve; note: nearly all actives have a fitted effect of over 15% in size; note: potency is the fitted concentration of half-maximal effect; for activation: top concentration of the series differs between compounds)
# How it was run: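 VM7Luc4E2 cells express endogenous full-length ER-alpha with an ERE-luciferase reporter and were hormone-deprived for 5 days. Compounds at 15 concentrations were added with 10.0nM ICI-182,780 for 22hr at 37C. Luminescence was read with ONE-Glo.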
# [7] = qHTS assay to identify small molecule agonists or antagonists of the thyroid stimulating hormone receptor (TSHR) signaling pathway - wild type cell line counter screen (AID 1259384; calls by dose curve)
# How it was run: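 Counter screen in untransfected Hek293: compounds (15-point titration, triplicate) plus phosphodiesterase inhibitor Ro20-1724 added after 18 h plating; 30 min RT. Intracellular cAMP via competitive d2/cryptate immunoassay, 1 h incubation.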
# [8] = target: Thyrotropin receptor (Homo sapiens) (UniProt P16473); experiment: qHTS assay to identify small molecule antagonists of the thyroid stimulating hormone receptor (TSHR) signaling pathway (AID 1259385; calls by dose curve; note: nearly all actives have a fitted effect of over 20% in size; note: potency is the fitted concentration of half-maximal effect)
# How it was run: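 Antagonist mode: compound-treated TSHR-expressing HEK293 cells were stimulated with 1.5 ng/mL TSH (final) in presence of Ro20-1724 for 30 min at RT. HTRF cAMP detection after 1 h; each compound tested at 15 concentrations, triplicate.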
# [9] = qHTS assay to identify small molecule agonists of the estrogen receptor alpha (ER-alpha) signaling pathway in the presence of an antagonist - cell viability counter screen (AID 1259386);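 note: cells exposed to compounds for 22 h at 37 °C before the viability read; nearly all actives have a fitted effect of over 30% in size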; note: potency is the fitted concentration of half-maximal effect
# How it was run: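 Cell viability in VM7Luc4E2 cells (endogenous full-length ER-alpha) measured by CellTiter-Fluor fluorescence in the same wells as the luciferase screen. Cells pre-cultured 5 days in charcoal-stripped serum, then treated 22 h with compounds at 15 concentrations plus 10.0nM ICI-182,780.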
# [10] = qHTS assay to identify small molecule antagonists of the progesterone receptor (PR) signaling pathway - cell viability counter screen (AID 1346798); note: nearly all actives have a fitted effect of over 50% in size; note: potency is the fitted concentration of half-maximal effect
# How it was run: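 Cytotoxicity read as CellTiter-Glo luminescence (30 min, room temperature) in the same wells as the beta-lactamase readout. HEK293T PR-UAS-bla cells in charcoal-stripped 2% FBS received compound and R5020, then 16 h at 37C, 5% CO2.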
# [11] = qHTS assay to identify small molecule agonists of the progesterone receptor (PR) signaling pathway - cell viability counter screen (AID 1346799; calls by dose curve; note: nearly all actives have a fitted effect of over 45% in size; note: potency is the fitted concentration of half-maximal effect)
# How it was run: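 Cytotoxicity measured by CellTiter-Glo luminescence (30 min, RT) in the same wells as the PR beta-lactamase agonist read. Those HEK293T cells had 16 h compound treatment at 37 C in 2% charcoal-stripped FBS medium.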
# [12] = qHTS assay to identify small molecule antagonists of the TGF-beta/Smad signaling pathway - cell viability counter screen (AID 1346824); note: nearly all actives have a fitted effect of over 50% in size; note: potency is the fitted concentration of half-maximal effect
# How it was run: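 Cytotoxicity counter-screen run in the same wells as the beta-lactamase Smad reporter read: CellTiter-Glo luminescence after 30 min at room temperature. HEK 293T SBE-bla cells had 5 hr compound exposure at 37 C with TGF-beta1 (0.25 ng/mL stock).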
# [13] = qHTS assay to identify small molecule agonists of the TGF-beta/Smad signaling pathway - cell viability counter screen (AID 1346829); note: nearly all actives have a fitted effect of over 45% in size; note: potency is the fitted concentration of half-maximal effect
# How it was run: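 Same-well cytotoxicity: CellTiter-Glo added after the 2 hr room-temperature beta-lactamase substrate step, luminescence measured 30 min later; cells had 5 hr of compound at 37 C.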
# [14] = qHTS assay to identify small molecule agonists of the estrogen receptor beta (ER-beta) signaling pathway - cell viability counter screen (AID 1259380); note: nearly all actives have a fitted effect of over 30% in size; note: potency is the fitted concentration of half-maximal effect
# How it was run: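 ER-beta-UAS-bla HEK293T cells in medium with 2% charcoal-stripped FBS, pre-incubated 6 hr, then treated 16 hr at 37C. Cytotoxicity read in the same wells by CellTiter-Glo luminescence after 30 min at room temperature.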
# [15] = qHTS assay to identify small molecule antagonists of the estrogen receptor beta (ER-beta) signaling pathway - cell viability counter screen (AID 1259382); note: nearly all actives have a fitted effect of over 55% in size; note: potency is the fitted concentration of half-maximal effect
# How it was run: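 ER-beta-UAS-bla HEK293T cells in 2% charcoal-stripped FBS medium, treated with compound plus 1 nM 17-beta-estradiol for 16 h at 37C. Viability read by CellTiter-Glo luminescence after 30 min at room temperature in the same wells.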
# [16] = target: Progesterone receptor (Homo sapiens) (UniProt P06401); experiment: qHTS assay to identify small molecule antagonists of the progesterone receptor (PR) signaling pathway (AID 1346795; active = well fitted inhibition curve with a large enough effect in the signal ratio in the repeat runs, not every such curve was filed as active; the % refers to the signal ratio; note: potency is the fitted concentration of half-maximal effect)
# How it was run: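 Antagonist mode with agonist R5020 at 1 nM final and 16 hr incubation at 37C. Reporter was beta-lactamase driven by UAS in HEK293T (PR-UAS-bla), 2% charcoal-stripped serum; signal from LiveBLAzer FRET substrate, 2 hr at room temperature.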
# [17] = qHTS assay to identify small molecule agonists of the TGF-beta/Smad signaling pathway (AID 1346859; active = well fitted activation curve with a large enough effect in the signal ratio in the repeat runs, not every such curve was filed as active; the % refers to the signal ratio; note: series mostly up to about 77 µM)
# How it was run: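 Fluorescence (ex 405 nm; em 460 and 530 nm) was read 2 h after LiveBLAzer FRET substrate at RT. The preceding compound treatment of overnight-plated SBE-bla HEK293T cells lasted 5 h at 37 C.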
# [18] = target: Thyrotropin-releasing hormone receptor (Homo sapiens) (UniProt P34981); experiment: qHTS assay to identify small molecule antagonists of the thyrotropin-releasing hormone receptor (TRHR) signaling pathway (AID 1346877; active = well fitted inhibition curve with a large enough effect in the repeat runs, not every such curve was filed as active; note: series mostly up to about 51 µM)
# How it was run: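 TRHR-expressing HEK293 cells loaded with calcium dye for 2 h at 37 C; compounds pre-incubated 5 min at room temperature before TRH challenge at 1 nM final. Intracellular calcium fluorescence read kinetically for 3 min; 15 concentrations in triplicate.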
# [19] = target: Thyrotropin-releasing hormone receptor (Homo sapiens) (UniProt P34981); experiment: qHTS assay to identify small molecule agonists of the thyrotropin-releasing hormone receptor (TRHR) signaling pathway (AID 1346891; calls by dose curve; note: series mostly up to about 58 µM)
# How it was run: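 Agonist-mode intracellular calcium readout: kinetic fluorescence over 3 min at 1 s intervals after compound addition to TRHR-HEK293 cells (18 h seeded, 2 h dye-loaded at 37 C). Fifteen concentrations, triplicates.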
# [20] = target: Progesterone receptor (Homo sapiens) (UniProt P06401); experiment: qHTS assay to identify small molecule agonists of the progesterone receptor (PR) signaling pathway (AID 1346784; calls by dose curve; note: nearly all actives have a fitted effect of over 30% in size)
# How it was run: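 Agonist qHTS: compounds pinned onto 3,000 PR-UAS-bla HEK 293T cells per well in charcoal-stripped serum medium, 16hr at 37C, then beta-lactamase activity measured by LiveBLAzer FRET fluorescence after 2 hours at room temperature.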
# Chain of Thyrotropin-releasing hormone receptor (Homo sapiens) (P34981 whole entry, looked up): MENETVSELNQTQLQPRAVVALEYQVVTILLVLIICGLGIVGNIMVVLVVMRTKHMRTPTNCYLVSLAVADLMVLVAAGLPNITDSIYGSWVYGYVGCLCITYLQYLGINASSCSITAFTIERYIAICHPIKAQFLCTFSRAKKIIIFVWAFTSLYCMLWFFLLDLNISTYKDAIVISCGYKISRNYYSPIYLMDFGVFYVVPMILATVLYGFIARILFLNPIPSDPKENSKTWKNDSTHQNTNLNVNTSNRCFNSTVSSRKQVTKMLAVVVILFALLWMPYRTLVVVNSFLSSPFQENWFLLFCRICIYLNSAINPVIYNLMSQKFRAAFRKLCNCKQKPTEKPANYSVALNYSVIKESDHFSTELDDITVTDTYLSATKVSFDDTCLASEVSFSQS
# Chain of Androgen receptor (Homo sapiens) (P10275 whole entry, looked up): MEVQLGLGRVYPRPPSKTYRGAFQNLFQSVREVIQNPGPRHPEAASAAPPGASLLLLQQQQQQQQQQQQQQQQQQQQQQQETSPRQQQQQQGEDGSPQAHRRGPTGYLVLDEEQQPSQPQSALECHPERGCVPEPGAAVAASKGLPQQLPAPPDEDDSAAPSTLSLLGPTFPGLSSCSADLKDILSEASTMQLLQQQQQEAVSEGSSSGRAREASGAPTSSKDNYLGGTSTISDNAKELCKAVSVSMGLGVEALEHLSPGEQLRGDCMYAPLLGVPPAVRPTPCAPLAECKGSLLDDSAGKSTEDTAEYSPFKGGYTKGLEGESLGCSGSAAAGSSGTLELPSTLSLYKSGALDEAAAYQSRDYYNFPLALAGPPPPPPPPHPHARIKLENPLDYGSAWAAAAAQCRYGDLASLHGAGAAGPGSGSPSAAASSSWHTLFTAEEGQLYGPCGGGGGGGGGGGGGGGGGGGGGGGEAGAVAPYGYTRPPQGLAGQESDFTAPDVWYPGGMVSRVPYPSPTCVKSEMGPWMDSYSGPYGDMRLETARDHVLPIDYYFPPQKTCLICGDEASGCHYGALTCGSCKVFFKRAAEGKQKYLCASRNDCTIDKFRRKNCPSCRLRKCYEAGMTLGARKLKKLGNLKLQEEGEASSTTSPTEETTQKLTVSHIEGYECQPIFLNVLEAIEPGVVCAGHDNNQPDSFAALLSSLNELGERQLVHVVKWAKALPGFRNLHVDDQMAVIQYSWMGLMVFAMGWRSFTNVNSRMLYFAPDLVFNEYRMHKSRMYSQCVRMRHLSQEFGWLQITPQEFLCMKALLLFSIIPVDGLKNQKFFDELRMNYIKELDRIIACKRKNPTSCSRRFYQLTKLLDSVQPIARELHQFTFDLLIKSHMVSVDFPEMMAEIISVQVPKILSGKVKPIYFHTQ
# Chain of Estrogen receptor (Homo sapiens) (P03372 whole entry, looked up): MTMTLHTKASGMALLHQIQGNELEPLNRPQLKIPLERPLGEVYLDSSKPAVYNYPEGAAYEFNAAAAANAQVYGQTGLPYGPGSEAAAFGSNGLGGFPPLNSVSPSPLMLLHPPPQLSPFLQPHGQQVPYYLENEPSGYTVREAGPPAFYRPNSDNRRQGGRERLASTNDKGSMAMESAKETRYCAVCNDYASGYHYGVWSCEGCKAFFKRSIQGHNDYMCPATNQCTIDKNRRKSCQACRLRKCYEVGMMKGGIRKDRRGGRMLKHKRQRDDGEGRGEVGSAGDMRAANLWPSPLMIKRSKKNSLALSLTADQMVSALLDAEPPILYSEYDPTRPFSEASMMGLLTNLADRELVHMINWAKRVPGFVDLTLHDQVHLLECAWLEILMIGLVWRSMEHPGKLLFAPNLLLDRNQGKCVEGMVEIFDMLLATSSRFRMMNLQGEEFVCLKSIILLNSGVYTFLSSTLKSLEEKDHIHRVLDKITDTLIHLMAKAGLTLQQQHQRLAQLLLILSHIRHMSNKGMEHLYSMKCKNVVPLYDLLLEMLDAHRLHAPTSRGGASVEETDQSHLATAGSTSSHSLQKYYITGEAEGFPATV
# Chain of Thyrotropin receptor (Homo sapiens) (P16473 whole entry, looked up): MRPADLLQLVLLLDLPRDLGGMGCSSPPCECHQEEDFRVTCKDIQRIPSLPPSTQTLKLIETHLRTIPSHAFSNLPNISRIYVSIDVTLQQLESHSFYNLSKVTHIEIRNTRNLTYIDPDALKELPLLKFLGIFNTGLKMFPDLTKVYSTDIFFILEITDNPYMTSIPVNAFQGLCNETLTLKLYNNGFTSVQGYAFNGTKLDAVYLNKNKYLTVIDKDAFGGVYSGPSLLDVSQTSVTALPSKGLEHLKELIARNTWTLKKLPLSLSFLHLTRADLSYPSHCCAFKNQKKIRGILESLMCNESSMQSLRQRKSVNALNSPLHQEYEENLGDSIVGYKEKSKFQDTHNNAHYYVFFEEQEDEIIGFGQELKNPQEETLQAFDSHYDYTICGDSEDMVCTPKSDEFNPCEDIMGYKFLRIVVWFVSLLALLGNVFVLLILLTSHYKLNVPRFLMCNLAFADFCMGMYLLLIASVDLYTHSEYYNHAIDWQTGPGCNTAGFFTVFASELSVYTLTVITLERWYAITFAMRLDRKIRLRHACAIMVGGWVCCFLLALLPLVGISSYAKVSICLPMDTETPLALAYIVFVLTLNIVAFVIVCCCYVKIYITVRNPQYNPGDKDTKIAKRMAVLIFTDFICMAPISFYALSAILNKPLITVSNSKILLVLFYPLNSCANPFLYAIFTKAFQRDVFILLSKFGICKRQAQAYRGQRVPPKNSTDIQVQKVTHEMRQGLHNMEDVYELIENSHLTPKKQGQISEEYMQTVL
# Chain of Progesterone receptor (Homo sapiens) (P06401 whole entry, looked up): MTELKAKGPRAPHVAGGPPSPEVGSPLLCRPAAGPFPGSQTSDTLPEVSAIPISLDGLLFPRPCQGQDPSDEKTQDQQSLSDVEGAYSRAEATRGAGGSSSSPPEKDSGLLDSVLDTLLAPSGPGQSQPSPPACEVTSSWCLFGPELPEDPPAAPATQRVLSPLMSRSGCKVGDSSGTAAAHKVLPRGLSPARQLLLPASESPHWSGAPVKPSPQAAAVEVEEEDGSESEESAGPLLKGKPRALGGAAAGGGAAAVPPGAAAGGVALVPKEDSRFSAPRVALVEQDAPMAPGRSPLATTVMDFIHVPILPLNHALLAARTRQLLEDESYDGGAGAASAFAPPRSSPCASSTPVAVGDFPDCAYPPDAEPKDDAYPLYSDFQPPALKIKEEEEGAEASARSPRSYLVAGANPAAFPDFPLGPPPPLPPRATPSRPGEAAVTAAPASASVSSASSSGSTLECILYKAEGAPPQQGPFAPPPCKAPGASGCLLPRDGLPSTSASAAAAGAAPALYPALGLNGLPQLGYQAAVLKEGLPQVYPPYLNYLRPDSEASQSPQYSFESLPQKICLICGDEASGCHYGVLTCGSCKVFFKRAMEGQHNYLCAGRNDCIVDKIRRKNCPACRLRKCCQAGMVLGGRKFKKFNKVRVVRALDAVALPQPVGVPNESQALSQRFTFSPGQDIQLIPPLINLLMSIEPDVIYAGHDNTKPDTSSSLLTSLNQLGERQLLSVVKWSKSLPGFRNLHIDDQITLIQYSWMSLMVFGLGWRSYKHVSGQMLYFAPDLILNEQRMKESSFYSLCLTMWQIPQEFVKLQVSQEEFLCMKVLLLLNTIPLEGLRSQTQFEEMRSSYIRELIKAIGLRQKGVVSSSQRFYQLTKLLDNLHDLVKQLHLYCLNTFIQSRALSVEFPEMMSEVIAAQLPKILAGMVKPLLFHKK
# Chain of Estrogen receptor beta (Homo sapiens) (Q92731 whole entry, looked up): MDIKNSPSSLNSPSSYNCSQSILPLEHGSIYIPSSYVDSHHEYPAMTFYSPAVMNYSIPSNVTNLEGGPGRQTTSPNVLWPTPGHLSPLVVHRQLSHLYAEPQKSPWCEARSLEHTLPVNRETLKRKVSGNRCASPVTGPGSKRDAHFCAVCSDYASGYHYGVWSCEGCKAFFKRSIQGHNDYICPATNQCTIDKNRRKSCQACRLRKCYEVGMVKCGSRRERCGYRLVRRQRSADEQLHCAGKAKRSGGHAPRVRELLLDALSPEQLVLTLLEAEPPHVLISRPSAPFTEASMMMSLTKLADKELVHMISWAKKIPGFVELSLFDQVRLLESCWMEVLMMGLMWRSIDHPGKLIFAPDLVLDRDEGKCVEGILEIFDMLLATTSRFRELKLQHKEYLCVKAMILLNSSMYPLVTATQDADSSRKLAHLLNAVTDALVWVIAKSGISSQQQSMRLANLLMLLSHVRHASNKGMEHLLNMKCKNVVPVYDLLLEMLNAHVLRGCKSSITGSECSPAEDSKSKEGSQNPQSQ
Compound,Potency [1],Potency [2],Potency [3],Potency [4],Potency [5],Potency [6],outcome [7],Potency [8],Potency [9],Potency [10],Potency [11],Potency [12],Potency [13],Potency [14],Potency [15],Potency [16],Potency [17],Potency [18],Potency [19],Potency [20]
O=C(c1ccc(F)cc1)C1CCN(CCn2c(=O)[nH]c3ccccc3c2=O)CC1,inactive,inactive,inactive,inactive,inactive,inactive,inactive,inactive,inactive,inactive,inactive,inactive,inactive,,,,,,,
O=C(c1ccc(O)cc1O)c1ccc(O)cc1O,17.2 µM (active) and 24.3 µM (active),8.64 µM (active) and 7.7 µM (active),,inactive,,9.7 µM (active) and 7.7 µM (active),inactive,inactive,inactive,,inactive,inactive,inactive,inactive,inactive,10.9 µM (active),inactive,inactive,inactive,
CCCCCOC(=O)CCCC,inactive,inactive,,inactive,,inactive,inactive,inactive,inactive,inactive,inactive,,inactive,inactive,inactive,,inactive,,inactive,
Cc1onc(-c2ccccc2Cl)c1C(=O)N[C@@H]1C(=O)N2[C@@H]1SC(C)(C)[C@@H]2C(=O)O,inactive,inactive,,inactive,,inactive,inactive,inactive,inactive,inactive,inactive,inactive,inactive,inactive,inactive,inactive,inactive,,,inactive
C[n+]1ccn(Cc2ccccc2)c1,inactive,inactive,inactive,,,inactive,inactive,inactive,,inactive,,,inactive,inactive,inactive,,inactive,inactive,inactive,inactive
O=Cc1cc(O)ccc1Br,inactive,inactive,,inactive,,inactive,inactive,inactive,inactive,,,,inactive,inactive,inactive,55.3 µM (active),inactive,,,
C/C=C(\C)C(=O)OCc1ccccc1,inactive,inactive,inactive,inactive,,,inactive,inactive,inactive,inactive,inactive,inactive,inactive,inactive,inactive,inactive,inactive,,,inactive
CC(=O)SC[C@@H](Cc1ccccc1)C(=O)NCC(=O)OCc1ccccc1,inactive,inactive,inactive,inactive,,inactive,inactive,23.7 µM (active),inactive,inactive,inactive,,inactive,inactive,inactive,inactive,inactive,,,inactive
CCCCCCC[N+](CC)(CC)CCCCc1ccc(Cl)cc1,0.168 µM (active),inactive,,5.96 µM (active),,inactive,inactive,inactive,26.6 µM (active),,,inactive,inactive,9.44 µM (active),inactive,inactive,,inactive,inactive,inactive
O=C(O)c1c(Cl)cccc1Cl,inactive,inactive,inactive,inactive,,,inactive,inactive,inactive,inactive,inactive,inactive,inactive,,inactive,inactive,inactive,,,
Clc1ccccc1C(c1ccccc1)(c1ccccc1)n1ccnc1,13.3 µM (active),inactive,,30.6 µM (active) and inactive,,inactive,inactive,54.5 µM (active),54.5 µM (active) and inactive,5.45 µM (active) and 29.8 µM (active),7.7 µM (active),,34.7 µM (active) and inactive,17.2 µM (active),15.4 µM (active),9.44 µM (active),,inactive,inactive,
CC(C)(C)c1ccc(C(=O)CCCN2CCC(OC(c3ccccc3)c3ccccc3)CC2)cc1,11.9 µM (active),inactive,13.3 µM (active),29.8 µM (active),,,inactive,inactive,inactive,,,21.3 µM (active),23.9 µM (active),,23.7 µM (active),,,,,inactive
CC[C@H](c1ccc(O)cc1)[C@@H](CC)c1ccc(O)cc1,7.7 µM (active),1.1 nM (active),,inactive,inactive,4.3 nM (active) and 8.4 nM (active),,,inactive,,,inactive,inactive,48.6 µM (active) and inactive,inactive,7.7 µM (active) and 7.5 µM (active),inactive,,,inactive
NC(=O)NS(=O)(=O)c1ccc(N)cc1,inactive,inactive,inactive,inactive,,inactive,inactive,inactive,inactive,inactive,inactive,inactive,inactive,inactive,inactive,inactive,inactive,inactive,inactive,inactive
CCCCCCCC(=O)[O-].CCCCCCCC(=O)[O-].[Zn+2],inactive,inactive,inactive,inactive,,inactive,,,inactive,inactive,,inactive,inactive,inactive,inactive,inactive,inactive,,,inactive
CCCCN1CCCC[C@H]1C(=O)Nc1c(C)cccc1C,inactive,inactive,,inactive,inactive,inactive,inactive,inactive,inactive,,,inactive,inactive,inactive,inactive,inactive,inactive,inactive,inactive,
